Source: PubChem (several laboratories)
Only some compounds are listed: those with a hit (about 0.77% of all), similar ones and a draw of the others.
Mtb UGM inh: blocks M. tuberculosis UGM enzyme. P9WIQ1. purified UGM, fluorescence polarization probe displacement. inhibition, % at 10 µM. hit rate 0.06% among 320,000; in the data active means inhibition above about 10%, passing the limit was not always enough; inconclusive means no clear call, values can overlap the other calls
Mtb hypoxia rep: Mtb hypoxia fluorescent reporter inhibition; M. tuberculosis hypoxia-regulated fluorescent reporter, fluorescence; fluorescence inhibition, % (test concentration not listed); hit rate 0.1% among 300,000; AID 1159583; in the data active means fluorescence inhibition mostly above about 23%, no sharp cut-off; inactive means mostly below about 17%
RecA intein inh: inhibitors of M. tuberculosis RecA intein splicing; P9WHJ3; inhibition, % (test concentration not listed); hit rate 0.75% among 290,000; cell-free RecA intein splicing, fluorescence; in the data active means inhibition above about 30%; inconclusive means no clear call, values can overlap the other calls;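 further: 0% = vehicle wells and 100% = reference inhibitor control wells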
Mtb bLac sens: beta-lactam sensitization of Mtb H37Rv | M. tuberculosis H37Rv growth with meropenem, percent inhibition | inhibition, % at 25 µM | hit rate 0.27% among 330,000;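 further: growth measured after seven days incubation then overnight dye step; 0% = bacteria only wells and 100% = bacteria with antibiotic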
Rv3671c protease: Rv3671c (M. tuberculosis) protease inhibition; hit rate 0.048% among 320,000; inhibition, % at 5.96 µM; P9WHR9; in the data active means inhibition above about 38%;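 further: extracellular domain of Rv3671c used as enzyme; 0% = enzyme with DMSO and 100% = no enzyme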
GFP chromo cs: counter-screen: blocks GFP chromophore formation. hit rate 83% among 2,100. EC50, µM. cell-free GFP chromophore formation, fluorescence. AID 434968. shares compounds with RecA intein inh
* = called active by the depositor; ? = inconclusive; . = no result shown; ! = a repeat was not active. Unless noted, how the calls were made is not given here.

SMILES | Mtb UGM inh | Mtb hypoxia rep | RecA intein inh | Mtb bLac sens | Rv3671c protease | GFP chromo cs
CCN1C(=O)C2C(c3ccc(C)cc3)N3C(=O)N(c4ccc(C)cc4)C(=O)[C@@]3(Cc3ccccc3)C2C1=O (some centres not stated) | . | -3 | . | . | . | .
COC(=O)c1cc(C)nc2c1C(=O)C(=O)C=C2N1CCOCC1 | 5 | -3 | 96* | -5 | -141 | 0.97*
C=CCCC(Cc1ccc(F)cc1)C(=O)OCC(NC(=O)C(CC=C)CC(=O)NCCO)C(C)(C)C (configuration not stated) | . | 10 | . | . | . | .
CCN(CC)CCOc1ccc(/C(=C(/Cl)c2ccccc2)c2ccccc2)cc1 | -3 | . | 32*! | 100 | 1 | 20*
O=C(CNC(=O)c1ccccc1)N/N=C/c1ccc([N+](=O)[O-])o1 | 1 | . | 58* | 100 | -4 | >38
COc1ccc(CN(C(C)CO)S(=O)(=O)N(Cc2ccccc2)C(CO)C(C)C)cc1 (configuration not stated) | . | -7 | . | . | . | .
Oc1ccc(N=Cc2ccc(O)c(O)c2)cc1 | 3 | 11 | 86* | -6 | -13 | 24*
COc1cc(C(c2c(C)[nH][nH]c2=O)c2c(C)[nH][nH]c2=O)cc(Cl)c1O | -2 | 5 | 88* | 0 | 1 | 0.74*
C#CCOc1ccc(/C=C2/C(=O)N(c3cccc(C(=O)O)c3)N=C2C)cc1OC | -1 | . | 71* | 13 | -147 | 3.4*
COc1cc(CCN2C(=O)NC(CCc3ccccc3)C(C(C)=O)=C2C)cc(OC)c1OC (configuration not stated) | . | -1 | . | . | . | .
Nc1ccc(N)c(C(=O)O)c1 | 1 | . | 57* | -3 | -5 | 9.7*
CC(Oc1ccc(F)cc1)C(=O)Oc1ccc(N(C)S(=O)(=O)c2ccccc2)cc1 (configuration not stated) | -2 | 10 | 39* | -1 | 15 | >38
O=C(Nc1ccc2nsnc2c1)N1CCCCC1 | -1 | . | -3 | -2 | -13 | .
CC(C)(C)OC(=O)NC(Cc1ccccc1)C(=O)NC(CO)C(O)C1CC1C(=O)N1CCCC1 (configuration not stated) | . | 9 | . | . | . | .
C=CC[C@@H](CC(=O)N[C@@H](CO)Cc1ccccc1)C(=O)N[C@H](COC(=O)[C@@H](CC=C)Cc1ccc(F)cc1)Cc1ccccc1 | -1 | . | . | -3 | -7 | .
COc1ccc(NC(=O)Nc2ccc3c(c2)C(=O)N(C(C)CO)CC(C)C(CN(C)C(=O)Nc2c(C)noc2C)O3)cc1 (configuration not stated) | . | 6 | . | . | . | .
CN(N)C(=S)Nc1ccc(Cl)cc1 | 5 | 4 | 31* | -5 | -3 | >38
CCNC1=C(Cl)C(=O)c2ccccc2C1=O | 1 | -6 | 76* | 75 | -2 | 33*
CN1C2CCC1CC(OC1c3ccccc3CCc3ccccc31)C2 (configuration not stated) | . | 14 | . | . | . | .
CC(C)(C)C(=O)Cn1ncc(Cl)c(Cl)c1=O | . | 12 | 6 | . | . | .
O=C(COC(=O)C1CC(=O)N(Cc2ccco2)C1)c1ccc(OC(=O)c2ccco2)cc1 (configuration not stated) | 3 | 1 | 35* | -1 | -15 | >38
CCC=CC(=O)N1CC2(CC(c3cccc(NC(=O)CC)c3)=NO2)CC1C(N)=O (configuration not stated) | . | 19 | . | . | . | .
CC1CCC(=O)N(CC(C)CSc2ccc(Br)cc2)CC1 (configuration not stated) | . | 19 | . | . | . | .
Nc1ccc2c3c(cccc13)C(=O)N(c1ccccc1)C2=O | . | -28 | -72 | . | . | .
CCCc1[nH]nc2c1C(c1cccc(OC)c1)C(C#N)=C(N)O2 (configuration not stated) | -3 | -2 | 42* | 4 | -13 | 38*
SMILES | Mtb UGM inh | Mtb hypoxia rep | RecA intein inh | Mtb bLac sens | Rv3671c protease | GFP chromo cs
O=c1[nH]c(=O)n(C2CCCCCC2)c(O)c1C=NCc1ccc(F)cc1 | -1 | . | 4 | 2 | 0 | .
COC(=O)/C(=C1/Oc2ccc(C(C)(C)C)cc2S1)C(F)(F)F | 0 | -5 | . | 0 | -8 | .
COc1cc(/C=C(\C#N)C(=O)c2c[nH]c3ccccc23)cc(OC)c1O | -25 | -12 | 92* | -7 | -6 | 5.2*
Cc1[nH][nH]c(=O)c1C(c1ccc(-c2ccccc2C(=O)O)o1)c1c(C)[nH][nH]c1=O | -1 | 1 | 96* | -3 | -200 | 0.49*
O=[N+]([O-])c1ccc(S(=O)(=O)c2cccc(C(F)(F)F)c2)nc1 | 2 | -18 | 50* | 100 | 6 | 30*
CCOC(=O)C/C(C)=N/NC(=O)COc1ccccc1C | 3 | . | 62* | -7 | -20 | 13*
C=C(C)C1CCC(C)=C1CC(C)(C)C=Nn1cnnc1 (configuration not stated) | . | -5 | . | . | . | .
COC(=O)C1=C(C)NC(=O)C1=Cc1cc(C)n(-c2cc(C)cc(C)c2)c1C | . | 7 | . | . | . | .
CCOc1ccc2c(c1)-c1c(ssc1=S)C(C)(C)N2 | 0 | 10 | 51* | 3 | 11 | 12*
CC(=O)c1cccc(NC(=O)CSc2ncc(C(=O)Nc3ccccc3)c(=O)n2C)c1 | 1 | 8 | 37* | -4 | 5 | >38
CC=CC=CC(=O)Nc1nccs1 | . | 6 | . | . | . | .
CCCOP(=O)(O)c1c([N+](=O)[O-])cc(C(F)(F)F)cc1[N+](=O)[O-] (tested in a mixture with another compound) | -1 | 14 | 0 | 5 | 0 | .
CC(C)(C)c1cc(C(c2cccnc2)N2CCN(CCO)CC2)cc(C(C)(C)C)c1O (configuration not stated) | -3 | 20 | 38* | 101 | 12 | 35*
Cc1cccc(NC(=O)COC(=O)c2ccc(C)c(S(=O)(=O)N3CCCCC3)c2)c1 | -3 | 0 | . | -5 | -22 | .
COc1ccc(-n2nc3c(c2NC(=O)CCl)CSC3)cc1 | 0 | . | 34* | 99 | -2 | >38
COc1ccc(-c2c(=O)n(OC)c3ccccc3[n+]2[O-])cc1OC | 1 | 4 | 42* | -1 | -2 | >38
O=C(O)CN1C(=O)/C(=C\c2cccc(OCc3ccc(Cl)cc3Cl)c2)SC1=S | -1 | . | 40* | -2 | . | 21*
COc1cc(C=C2C(=O)ON=C2c2ccccc2)ccc1O | . | 1 | . | . | . | .
Cc1ccc(-c2noc(-c3ccccc3C(=O)N3CCOCC3)n2)cc1 | 2 | 8 | -3 | -11 | -3 | >38
CCCc1nn(-c2ccccc2)c2c1C(c1cccs1)C(C#N)=C(N)O2 (configuration not stated) | 1 | 2 | 67* | 4 | 6 | 16*
Cc1cccc(C2C3C(=O)N(Cc4ccccc4)C(=O)C3[C@]3(Cc4ccc(Cl)cc4)C(=O)N(c4cccc(Cl)c4)C(=O)N23)c1 (some centres not stated) | . | 9 | . | . | . | .
Cc1[nH][nH]c(=O)c1C(c1ccc(-c2cccc(C(=O)O)c2)o1)c1c(C)[nH][nH]c1=O | 2 | 2 | . | 5 | -109 | .
O=C1CC(=O)N(c2cccc(C(F)(F)F)c2)C(=O)N1 | 0 | 15 | 0 | -5 | -1 | .
CCC1Nc2ncnc(N3CCc4ccccc4C3)c2N(Cc2ccc(Cl)cc2)C1=O (configuration not stated) | 0 | 7 | . | 13 | 0 | .
Cc1cccc(C2C3C(=O)N(Cc4ccccc4)C(=O)C3[C@]3(Cc4ccccc4)C(=O)N(c4ccccc4)C(=O)N23)c1 (some centres not stated) | . | -2 | . | . | . | .
Cc1ccccc1C(=O)NNC(=S)NC(=O)COc1ccccc1 | 2 | 3 | 40* | 5 | -14 | 31*
C=CCOC(=O)C1=C(C)NC(=O)NC1c1ccc(OC(=O)c2ccco2)c(OC)c1 (configuration not stated) | 2 | 13 | 31* | -5 | -10 | >38
